Laboratory results from PubChem BioAssay (Tox21).
Results filed as inconclusive are left out. Active and inactive are the calls of the source. Calls come from the whole dose curve; as a rule, active = well fitted curve in the direction sought with a large enough effect in the repeat runs; inconclusive = weak or mixed curves; inactive = no such curve, though single readings can be large; an effect the other way counts as inactive or inconclusive.

What was measured:
[1] = qHTS RealTime-Glo MT Cell Viability Assay in HepG2 cells - 8 hour (AID 1224873); note: nearly all actives have a fitted effect of over 55% in size
Outline: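 Real-time viability: cells seeded at 600 per well together with NanoLuc and cell-permeant prosubstrate, compounds added after 5 h incubation. Luminescence tracked at 0, 8, 16, 24, 32 and 40 h of exposure.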

[2] = qHTS RealTime-Glo MT Cell Viability Assay in HEK293 cells - 40 hour (AID 1224874); settings: RealTime-Glo luminescence; max response: hits give low values; note: nearly all actives have a fitted effect of over 50% in size; note: potency is the fitted concentration of half-maximal effect
Outline: (§1)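 Nonlytic bioluminescent viability monitoring. HEK293 at 600 cells/well with reagent; 5 h settle; compound transfer by pintool; plates held at 37 C and read at set time points.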

[3] = A CellTox Green Cytotoxicity Assay to monitor cytotoxicity in HEK293 cells - 24 hour (AID 1224875); note: series mostly up to about 77 µM; nearly all actives have a fitted effect of over 45% in size
Outline: (§2)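 Cytotoxicity was tracked continuously in HEK293 cells by a DNA-binding dye excluded from viable cells. Compounds were transferred in DMSO 5 h after seeding; fluorescence was recorded at intervals up to 40 h.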

[4] = A CellTox Green Cytotoxicity Assay to monitor cytotoxicity in HepG2 cells - 16 hour (AID 1224876); note: nearly all actives have a fitted effect of over 45% in size
Outline: (§3)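 Real-time, homogeneous cytotoxicity readout: dead-cell DNA staining by CellTox Green in HepG2 monolayers, fluorescence measured at timed intervals up to 40 h of continuous compound exposure.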

[5] = qHTS RealTime-Glo MT Cell Viability Assay in HepG2 cells - 32 hour (AID 1224877); note: nearly all actives have a fitted effect of over 55% in size
Outline: (§4)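 HepG2 cells (600/well) were dispensed with RealTime-Glo reagents, incubated 5 h at 37 °C, then treated with compounds in DMSO for up to 40 h. Nonlytic NanoLuc luminescence reflecting viable cells was read at each stated time point.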

[6] = A CellTox Green Cytotoxicity Assay to monitor cytotoxicity in HepG2 cells - 24 hour (AID 1224878); note: nearly all actives have a fitted effect of over 45% in size
Outline: as §3

[7] = A CellTox Green Cytotoxicity Assay to monitor cytotoxicity in HepG2 cells - 40 hour (AID 1224879); note: nearly all actives have a fitted effect of over 40% in size
Outline: as §3

[8] = A CellTox Green Cytotoxicity Assay to monitor cytotoxicity in HEK293 cells - 32 hour (AID 1224881); note: nearly all actives have a fitted effect of over 40% in size
Outline: as §2

[9] = A CellTox Green Cytotoxicity Assay to monitor cytotoxicity in HepG2 cells - 0 hour (AID 1224882); note: nearly all actives have a fitted effect of over 35% in size
Outline: as §3

[10] = A CellTox Green Cytotoxicity Assay to monitor cytotoxicity in HepG2 cells - 32 hour (AID 1224883); note: nearly all actives have a fitted effect of over 50% in size
Outline: as §3

[11] = A CellTox Green Cytotoxicity Assay to monitor cytotoxicity in HEK293 cells - 8 hour (AID 1224884); note: nearly all actives have a fitted effect of over 35% in size
Outline: as §2

[12] = qHTS RealTime-Glo MT Cell Viability Assay in HepG2 cells - 16 hour (AID 1224885); note: nearly all actives have a fitted effect of over 50% in size
Outline: as §4

[13] = qHTS RealTime-Glo MT Cell Viability Assay in HEK293 cells - 24 hour (AID 1224886); note: nearly all actives have a fitted effect of over 50% in size; note: potency is the fitted concentration of half-maximal effect; for activity change, negative = cytotoxicity: top concentration of the series differs between compounds
Outline: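 HEK293 cells seeded with NanoLuc/prosubstrate reagent, rested 5 h at 37 C, then dosed and kept at 37 C up to 40 h. Nonlytic real-time luminescence from viable cells read at 0, 8, 16, 24, 32 and 40 h.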

[14] = qHTS RealTime-Glo MT Cell Viability Assay in HEK293 cells - 8 hour (AID 1224887)
Outline: as §1

[15] = A CellTox Green Cytotoxicity Assay to monitor cytotoxicity in HEK293 cells - 16 hour (AID 1224888); note: nearly all actives have a fitted effect of over 35% in size
Outline: as §2

[16] = qHTS RealTime-Glo MT Cell Viability Assay in HepG2 cells - 0 hour (AID 1224889); note: nearly all actives have a fitted effect of over 50% in size
Outline: as §4

[17] = A CellTox Green Cytotoxicity Assay to monitor cytotoxicity in HepG2 cells - 8 hour (AID 1224890); note: nearly all actives have a fitted effect of over 45% in size
Outline: as §3

[18] = qHTS assay to identify small molecule antagonists of the estrogen receptor alpha (ER-alpha) signaling pathway using the BG1 cell line in the presence of 0.1 nM 17-beta-estradiol - cell viability counter screen (AID 1259241); note: nearly all actives have a fitted effect of over 40% in size
Outline: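 Live-cell protease activity (CellTiter-Fluor fluorescence, 30 min) was read in the same wells after VM7Luc4E2 cells had been exposed to compounds with 0.1 nM 17beta-estradiol for 22 hr at 37C.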

[19] = qHTS assay to identify small molecule antagonists of the androgen receptor (AR) signaling pathway using the MDA cell line in the presence of 0.5 nM R1881 - cell viability counter screen (AID 1259242); note: nearly all actives have a fitted effect of over 45% in size
Outline: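 Cytotoxicity toward MDA-kb2 cells is measured by CellTiter-Fluor live-cell protease fluorescence after 16 hr compound exposure at 37C in the presence of 0.5 nM R1881 stimulator.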

[20] = qHTS RealTime-Glo MT Cell Viability Assay in HEK293 cells - 0 hour (AID 1224880)
Outline: as §1
% is set by controls: 0 for no effect and ±100 for the full control effect.

COc1ccccc1OCC1CNC(=O)O1 (stereo not given)
inactive: outcome [1] | max response [2] 8.57% | outcome [3] | outcome [4] | Potency [5] | outcome [6] | Potency [7] | outcome [8] | Potency [9] | Potency [10] | outcome [11] | outcome [12] | Potency [13] | Potency [14] | outcome [15] | Potency [16] | outcome [17] | outcome [18] | outcome [19]

CCC1C(=O)OCC1Cc1cncn1C (stereo not given)
inactive: outcome [1] | max response [2] 0.511% | outcome [3] | outcome [4] | Potency [5] | outcome [6] | Potency [7] | outcome [8] | Potency [9] | Potency [10] | outcome [11] | Potency [14] | Potency [16] | outcome [17] | outcome [19]

CO[Si](C)(OC)c1ccccc1
inactive: outcome [1] | max response [2] -2.44% | outcome [3] | outcome [4] | Potency [5] | outcome [6] | Potency [7] | outcome [8] | Potency [9] | Potency [10] | outcome [11] | Potency [13] | Potency [14] | Potency [16] | outcome [17] | outcome [18] | outcome [19]

CCN[C@@H]1C[C@H](N)[C@@H](OC2OC(CN)=CCC2N)[C@H](O)[C@H]1O[C@H]1OC[C@](C)(O)[C@H](NC)[C@H]1O (stereo not given in full)
inactive: viability change, negative = cytotoxic [1] 0.243% [at 0.29 µM] | max response [2] 5.87% | activity change [3] 6.99% [at 0.29 µM] | cytotoxicity increase [4] -0.147% [at 0.29 µM] | activity change, negative = cytotoxic [5] 1.75% [at 0.29 µM] | cytotoxicity [6] -2.12% [at 0.29 µM] | cytotoxicity increase [7] -8.46% [at 0.29 µM] | activity change, negative = cytotoxicity [20] 1.44% [at 0.29 µM] | cytotoxicity increase [8] 8.84% [at 0.29 µM] | cytotoxicity increase [10] -3.76% [at 0.29 µM] | cytotoxicity increase [11] -0.876% [at 0.29 µM] | activity change, negative = cytotoxic [12] 0.169% [at 0.29 µM] | activity change, negative = cytotoxicity [13] 3.34% [at 0.29 µM] | activity change, negative = cytotoxicity [14] 0.47% [at 0.29 µM] | activity change, negative = cytotoxicity [16] 0.414% [at 0.29 µM] | cytotoxicity increase [17] 3.81% [at 0.29 µM] | activity change, negative = cytotoxicity [18] 0.862% [at 0.349 µM] | viability change, negative = cytotoxic [19] 0.329% [at 0.349 µM]

c1ccc(Cc2ccccc2)cc1
inactive: outcome [1] | max response [2] -0.7% | outcome [3] | outcome [4] | Potency [5] | outcome [6] | Potency [7] | Potency [20] | Potency [9] | Potency [10] | outcome [11] | outcome [12] | Potency [13] | Potency [14] | outcome [15] | Potency [16] | outcome [17] | outcome [19]

Cc1ccnc(NS(=O)(=O)c2ccc(N)cc2)n1
inactive: outcome [1] | max response [2] 6.66% | outcome [3] | outcome [4] | Potency [5] | outcome [6] | Potency [7] | outcome [8] | Potency [9] | Potency [10] | outcome [11] | outcome [12] | Potency [13] | Potency [14] | Potency [16] | outcome [17] | outcome [18] | outcome [19]

CCCO[Si](OCCC)(OCCC)OCCC
inactive: outcome [1] | max response [2] 2.55% | outcome [3] | outcome [4] | Potency [5] | outcome [6] | Potency [7] | outcome [8] | Potency [9] | Potency [10] | outcome [11] | outcome [12] | Potency [13] | Potency [14] | outcome [15] | Potency [16] | outcome [17] | outcome [19]

CCCCCCCC1CCCC1=O (stereo not given)
inactive: outcome [1] | max response [2] 18.6% | outcome [3] | outcome [4] | Potency [5] | outcome [6] | Potency [20] | outcome [8] | Potency [9] | Potency [10] | outcome [11] | outcome [12] | Potency [13] | Potency [14] | outcome [15] | Potency [16] | outcome [17] | outcome [18] | outcome [19]

O=S(=O)(O)c1cccc(S(=O)(=O)O)c1
inactive: outcome [1] | max response [2] 15.6% | outcome [3] | outcome [4] | Potency [5] | outcome [6] | Potency [7] | outcome [8] | Potency [9] | Potency [10] | outcome [11] | outcome [12] | Potency [13] | Potency [14] | outcome [15] | Potency [16] | outcome [17] | outcome [18] | outcome [19]

NS(=O)(=O)Cc1noc2ccccc12
inactive: outcome [1] | max response [2] 1.21% | outcome [3] | outcome [4] | Potency [5] | outcome [6] | Potency [7] | outcome [8] | Potency [9] | Potency [10] | outcome [11] | outcome [12] | Potency [13] | Potency [14] | Potency [16] | outcome [17] | outcome [19]

CCCc1ncc(C[n+]2ccccc2C)c(N)n1
inactive: outcome [1] | max response [2] 6.68% | outcome [3] | outcome [4] | Potency [5] | outcome [6] | Potency [7] | outcome [8] | Potency [9] | Potency [10] | outcome [11] | outcome [12] | Potency [13] | Potency [14] | Potency [16] | outcome [17] | outcome [18] | outcome [19]

CC(C)(N)C#N
inactive: outcome [1] | max response [2] -0.492% | outcome [3] | outcome [4] | Potency [5] | outcome [6] | Potency [7] | outcome [8] | Potency [9] | Potency [10] | outcome [11] | outcome [12] | Potency [13] | Potency [14] | outcome [15] | Potency [16] | outcome [17] | outcome [18] | outcome [19]

CC(COc1ccccc1)NN (stereo not given)
inactive: outcome [1] | max response [2] 2.34% | outcome [3] | outcome [4] | Potency [5] | outcome [6] | Potency [7] | outcome [8] | Potency [9] | Potency [10] | outcome [11] | Potency [13] | Potency [14] | outcome [15] | Potency [16] | outcome [18] | outcome [19]

CCN(Cc1ccccc1)c1ccccc1
active: Potency [2] 21.6 µM | Potency [13] 21.6 µM
inactive: outcome [1] | outcome [3] | outcome [4] | Potency [5] | outcome [6] | Potency [7] | Potency [9] | Potency [10] | outcome [11] | outcome [12] | Potency [14] | outcome [15] | Potency [16] | outcome [17] | outcome [18] | outcome [19]
